Laboratory results reported in the supplement of paper PMC4466236.
Whole data set: some 33,000 sequences, median “E-score (dimensionless, -0.5 to 0.5)” near -0.058, cut for the highest 2% near 0.35. Shown is part of a subset that was picked to be rich in the highest values.

System: MvaT
Assay: PBM 8-mer E-score (mean of HK and ME arrays) (E-score (dimensionless, -0.5 to 0.5)); higher = stronger relative binding preference
In short: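 Full-length P. aeruginosa MvaT carrying an N-terminal glutathione S-transferase tag was tested by protein binding microarray following a previously described protocol. Two universal double-stranded 60-mer arrays, ME and HK, were used, each with a constant 25-mer primer region and a variable 35-mer region covering all 8-mers. The rank-based E-score is the mean of the two arrays, parsed with a custom script. Its range runs from -0.5 to 0.5 for each 8-mer.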

Row | Sequence | PBM 8-mer E-score
1 | GAACTTTA | 0.346
2 | GATTAAAA | 0.217
3 | ATACTATA | 0.377
4 | ATATAAAG | 0.382
5 | AACAATAG | 0.294
6 | AATATCCC | 0.174
7 | GATAGAAA | 0.105
8 | AGTCCGTC | -0.103
9 | AAAGCCTA | 0.125
10 | ACTATAAC | 0.334
11 | GTCTAATA | 0.269
12 | ACTTATTA | 0.416
13 | CTAAAAAG | 0.00374
14 | ACATAGTC | 0.172
15 | AACTCTGC | 0.143
16 | CGTATACA | 0.17
17 | GCCGATGA | -0.199
18 | GGGCTGAA | -0.257
19 | CATAGGGA | -0.132
20 | CATATAGG | 0.151
21 | TCCAGGCA | -0.215
22 | AATATGAA | 0.329

Row | Sequence | PBM 8-mer E-score
23 | ATTTAACC | 0.195
24 | AAGTCGAT | -0.0445
25 | ATTATTAC | 0.439
26 | ATTCTTGC | 0.0322
27 | GTGTATAA | 0.202
28 | GATTATAA | 0.41
29 | ACGCAGGC | -0.282
30 | ATACTAAG | 0.272
31 | CAAATAAC | 0.341
32 | AATAAAAA | 0.415
33 | TACTAATA | 0.357
34 | ACGGACGA | -0.238
35 | TATAAGAA | 0.369
36 | AAACTTAC | 0.306
37 | AGATTAAG | 0.175
38 | AACTAATA | 0.323
39 | TATATAGA | 0.434
40 | CAATAGTA | 0.264
41 | ACGGCAGA | -0.166
42 | TCAATTAA | 0.237
43 | AAATTTAG | 0.238
44 | TCGTATAA | 0.148

Row | Sequence | PBM 8-mer E-score
45 | AATAATCT | 0.314
46 | GACGCGCA | -0.188
47 | CAATTCTA | 0.109
48 | CACTTATG | 0.12
49 | AACACCCG | 0.00525
50 | CCGACTAG | -0.0959
51 | TGAGTTAA | 0.272
52 | CATCCAAA | 0.0181
53 | CTATTATC | 0.263
54 | GTATACAA | 0.319
55 | AATACACG | 0.159
56 | TCACCTCA | -0.163
57 | CTTATATA | 0.452
58 | AACTTATT | 0.398
59 | AATCAATA | 0.283
60 | AGTATATC | 0.259
61 | AAAACAAG | 0.122
62 | ATATTAAA | 0.466
63 | TGCATCCA | -0.0802
64 | CGTCTCAA | -0.0154
65 | ATTATTGG | 0.293
66 | ACTATACA | 0.241

Row | Sequence | PBM 8-mer E-score
67 | GAGATATC | 0.163
68 | TTAAATAA | 0.445
69 | CTCTATAA | 0.081
70 | ATGAAACA | 0.181
71 | AGGACTCG | -0.265
72 | AAATTTAA | 0.408
73 | AGGCACCA | -0.116
74 | TAAAAAAA | 0.321
75 | AATAAAGA | 0.344
76 | CACTAATA | 0.323
77 | AGAATAAC | 0.232
78 | ATACAAAT | 0.35
79 | AGGATAAT | 0.353
80 | TAAGAACA | 0.123
81 | GAATCATA | 0.151
82 | CAACCATA | 0.0988
83 | GTTTTTCA | 0.0388
84 | TACGTTGA | 0.0324
85 | AAAATTGA | 0.224
86 | GATAACGA | 0.0582
87 | ATATAACC | 0.37
88 | CAATCAGC | -0.0173

Row | Sequence | PBM 8-mer E-score
89 | ATATGTTA | 0.423
90 | CTCATAAA | 0.0815
91 | GTTGTTAA | 0.257
92 | GAGTATTA | 0.269
93 | CCCGGTTA | 0.00633
94 | AGGGCCTG | -0.226
95 | CGCGCTTC | -0.107
96 | ACATATGG | 0.145
97 | CAATTTAA | 0.366
98 | CGGTACTA | -0.0157
99 | ATTAATTC | 0.415
100 | CCAGATGG | -0.281
101 | TTAAGTAA | 0.328
102 | AAATTTAC | 0.11
103 | AGTATAAT | 0.336
104 | AGATTTAA | 0.273
105 | CTTTATAA | 0.344
106 | AATATACG | 0.331
107 | AGAGTTCG | 0.00443
108 | AAGATCGC | -0.0523
109 | GATTAATC | 0.317
110 | ACATAACT | 0.268
